The values that follow come from PubChem BioAssay (NCATS).

In assay [1] the test system is Tov112D. Description: Primary qHTS to identify gynecologic anti-cancer compounds using libraries of approved drugs and bioactive compounds (AID 1345084). Also: nearly all actives have a fitted effect of over 55% in size. Also: potency is read from the fitted curve at half-maximal effect. Particulars: Gynecologic cancer cell panel viability, ATPlite luminescence, 48 h; series mostly up to 57.5 µM. The gist of the method:
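48 h compound exposure at 37 C, 5% CO2; five-point qHTS. ATPlite luminescence readout of cell ATP.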
Background: Quantitative high-throughput screening tests each substance at several concentrations.

Assay [2] is described as follows: qHTS assay to identify inhibitors of the type 1 interferon - major histocompatibility complex class I in skeletal muscle: Counter screen cell viability and HiBit confirmation (AID 1347412). Also: % is scaled to controls: 0 for no effect and ±100 for the full control effect; nearly all actives have a fitted effect of over 60% in size. Particulars: iHSKM muscle cells + IFN-b, HiBiT or CellTiter-Glo, 24 h; Potency: HiBiT; Viability, at 45.9 µM (top of the series). The gist of the method:
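After 24 h with human IFN-beta (4 ng/ml) and compound titrations (top 46 uM final, 1:3, 12 points), HLA-B HiBit myoblasts were lysed for either Nano-Glo HiBiT luminescence or CellTiter Glo viability on paired plates.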

For assay [3], the system named is astro. As to the kind of experiment: Drug repurposing screens with cells derived from glioblastoma tumor samples (AID 1345199). Also: nearly all actives have a fitted effect of over 40% in size. Also: potency is read from the fitted curve at half-maximal effect. As to activity, negative = cell killing: % is scaled to controls: 0 for no effect and ±100 for the full control effect. Particulars: viability, ATP luminescence, 48 h; series mostly up to 45.9 µM. In short, it runs like this:
(§1)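 Four patient lines of CD133+ GBM neurospheres were screened at several concentrations; hits were retested in those lines plus three slower-growing GBM lines, using 48-hour treatment and ATP-based viability.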

Assay in assay [4]: as above
Particulars: GBM patient neurospheres viability, ATP luminescence, 48 h. In short, it runs like this:
as §1

The target in assay [5] is Nuclear receptor subfamily 1 group I member 2 (Rattus norvegicus) (UniProt Q9R1A7). As to the kind of experiment: qHTS assay for small molecule activators of the rat pregnane X receptor (rPXR) signaling pathway (AID 651751; call rule not given here; also: 0% is about no effect). Particulars: rPXR reporter cells, luciferase (One-Glo), 24 h.
Nuclear receptor subfamily 1 group I member 2 (Rattus norvegicus), sequence (Q9R1A7 whole entry, looked up): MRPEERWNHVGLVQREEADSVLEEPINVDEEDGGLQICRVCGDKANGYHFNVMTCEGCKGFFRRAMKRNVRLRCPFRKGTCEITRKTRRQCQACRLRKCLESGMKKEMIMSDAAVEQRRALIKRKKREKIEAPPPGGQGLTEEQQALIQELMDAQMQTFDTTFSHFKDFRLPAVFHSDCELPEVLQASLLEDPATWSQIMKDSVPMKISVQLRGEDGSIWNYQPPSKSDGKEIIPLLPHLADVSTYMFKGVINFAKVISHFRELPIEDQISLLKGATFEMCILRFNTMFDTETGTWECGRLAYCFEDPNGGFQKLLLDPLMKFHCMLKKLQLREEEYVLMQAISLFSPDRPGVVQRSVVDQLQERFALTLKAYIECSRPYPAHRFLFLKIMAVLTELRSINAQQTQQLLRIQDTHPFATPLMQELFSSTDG
Assay [6] can be described thus: qHTS assay for small molecule activators of the human pregnane X receptor (PXR) signaling pathway (AID 720659; call rule not given here; also: 0% is about no effect).
[7] abbreviates: at 45.9 µM (top of the series), tumour line B.
The mark [8] stands for this setting: at 45.9 µM (top of the series), tumour line D.

Several values for one entry are separate records, joined by “and”; a condition that tells them apart may be missing. Equal entries are not always repeated. Unmarked numbers belong to inactive results. Inconclusive results are not listed. Activity calls are given as the source filed them. Unless noted, calls follow the shape of the dose curve; as a rule, active = well fitted curve in the direction sought with a large enough effect; inconclusive = small, poorly fitted or top-dose-only effect, or another doubt; inactive = no such curve, though single readings can be large; an effect the other way counts as inactive or inconclusive.

For `COC[C@H]1OC(=O)c2coc3c2[C@@]1(C)C1=C(C3=O)C2CCC(=O)[C@@]2(C)C[C@H]1OC(C)=O` (stereo partly drawn), the Potency result in assay [1] and in assay [2] was “inactive” throughout.
As to `c1ccc2c(c1)OCC(C1=NCCN1)O2` (stereo not drawn), the Potency in assay [3] was 15.8 µM (active). In assay [2], the Potency result is “inactive”.
Take `NCC(O)c1ccc(O)cc1` (stereo not drawn): the Potency result in assay [1] and in assay [3] was “inactive” each time. Also, the activity, negative = cell killing was -12.4% in assay [4] (setting [7]) and -9.81% in assay [4] (setting [8]). Further, the max response in assay [5] was 2.53%. Besides, the call in assay [6] was inactive.
With `CCCC(C)(COC(N)=O)COC(=O)NC(C)C` (stereo not drawn), the Potency entry in assay [1] and in assay [3] was “inactive” in each case. For the same compound, the activity, negative = cell killing in assay [4] (setting [7]) is -7.57%; in assay [4] (setting [8]) it was -17.6%. In addition, the max response in assay [5] is 6.19% and 1.57%.
On to `CCCN1CCC[C@@H]2Cc3[nH]ncc3C[C@H]21`, for which the Potency result in assay [1] and in assay [3] was “inactive” in each case. Further, the activity, negative = cell killing in assay [4] (setting [7]) is -3.57%; in assay [4] (setting [8]), -3.31%.
Turning to `CCC(COC(=O)c1cc(OC)c(OC)c(OC)c1)(c1ccccc1)N(C)C` (stereo not drawn), the Potency entry in assay [1] and in assay [3] was “inactive” in each case.
Turning to `Oc1cc(Cl)ccc1Oc1ccc(Cl)cc1Cl`, the Potency result in assay [1] was “inactive”. Besides, the activity, negative = cell killing in assay [4] (at 46 µM (top of the series), tumour line A) was -27.9%. For the same compound, the Potency in assay [3] was 28.2 µM (active). Moreover, in assay [5], the max response is -4.24%. Further, the outcome in assay [6] was inactive.
In the case of `O=c1oc2ccccc2c(O)c1C(CC(O)c1ccc(-c2ccc(Br)cc2)cc1)c1ccccc1` (stereo not drawn), the Potency result in assay [1] is “inactive”. Besides, the activity, negative = cell killing in assay [4] (setting [7]) was -19.7%. The max response in assay [5] is -13.3%. Further, the compound was classed as inactive in assay [6].
As for `C=C(C)[C@H]1Cc2c(ccc3c2O[C@@H]2COc4cc(OC)c(OC)cc4[C@@H]2C3=O)O1`, the results for the Potency in assay [1] and in assay [3] were 1.78 µM (active) and 0.562 µM (active), respectively. Also, the max response in assay [5] is -14.4%.
On to `C[C@]12CCC(=O)C(O)=C1CC[C@@H]1[C@@H]2CC[C@]2(C)C(=O)CC[C@@H]12`, for which the Potency entry in assay [1] and in assay [3] was “inactive” in each case. In addition, in assay [5], the max response was 2.3%.
Turning to `COc1ccc(Cc2nccc3cc(OC)c(OC)cc23)cc1OC`, the Potency result in assay [1] was “inactive”. The Potency in assay [3] is 10 µM (active).
Turning to `O=C1CC[C@@]2(O)[C@H]3Cc4ccc(O)c5c4[C@@]2(CCN3CC2CC2)[C@H]1O5`, the Potency entry in assay [1] and in assay [3] was “inactive” in each case. Moreover, the activity, negative = cell killing in assay [4] (setting [7]) was 1.04%; in assay [4] (setting [8]), -3.21%.
With `Oc1cccc2cccnc12`, the Potency entry in assay [1] is “inactive”. For the same compound, the figures for the activity, negative = cell killing in assay [4] (setting [7]) and in assay [4] (setting [8]) were -22.3% and -9.58%, respectively. In addition, in assay [6], the result was inactive.
Turning to `Clc1ccc(COC(Cn2ccnc2)c2ccc(Cl)cc2Cl)cc1` (stereo not drawn), the Potency is 2.24 µM (active) in assay [4] (tumour line A) and 12.6 µM (active) in assay [4] (tumour line D).
As to `Fc1ccc(C(OCCN2CCN(CCCc3ccccc3)CC2)c2ccc(F)cc2)cc1`, in assay [3], the Potency is 22.4 µM (active).
Regarding `FC(F)(F)c1cccc(C2=CCN(CCc3ccc4ccccc4c3)CC2)c1`, the Potency entry in assay [1] and in assay [3] was “inactive” each time.
As for `O=[N+]([O-])c1cc([As](=O)(O)O)ccc1O`, the Potency result in assay [1] and in assay [3] was “inactive” each time.
On to `CN(C)CCc1ccc(O)cc1`, for which the Potency result in assay [1] and in assay [3] was “inactive” throughout. Also, the activity, negative = cell killing in assay [4] (setting [7]) is -0.64%; in assay [4] (setting [8]), -12.6%.
Consider `CO[C@]12CC[C@@]3(C[C@@H]1[C@](C)(O)C(C)(C)C)[C@@H]1Cc4ccc(O)c5c4[C@@]3(CCN1CC1CC1)[C@H]2O5`, for which the Potency in assay [3] was 31.6 µM (active).
As for `C[C@]12C/C(=C/O)C(=O)C[C@@H]1CC[C@@H]1[C@@H]2CC[C@@]2(C)[C@H]1CC[C@]2(C)O`, the Potency entry in assay [1] and in assay [3] was “inactive” each time. Besides, the activity, negative = cell killing in assay [4] (setting [7]) is -10.4%; in assay [4] (setting [8]), -15.9%. Besides, the max response in assay [5] was -5.34% and -0.621%. The call in assay [6] was inactive.
With `CC(=O)[C@H]1CC[C@H]2[C@@H]3CC[C@H]4C[C@](C)(O)CC[C@]4(C)[C@H]3CC[C@]12C`, the Potency entry in assay [1] and in assay [3] was “inactive” in each case. For the same compound, the activity, negative = cell killing in assay [4] (setting [7]) was -20.7%.
In the case of `Cc1cc(SCc2sc(-c3ccc(C(F)(F)F)c(F)c3)nc2C)ccc1OCC(=O)O`, the Potency entry in assay [1] is “inactive”. Further, the max response in assay [5] is 13%.
With `N[C@@H](Cc1ccc(N(CCCl)CCCl)cc1)C(=O)O`, the max response in assay [5] was 1.48% and 0.994%.
For `O=C(O)c1ccc2[nH]cc(CCCCN3CC=C(c4ccccc4)CC3)c2c1`, the Potency entry in assay [1] and in assay [3] was “inactive” throughout. Besides, the activity, negative = cell killing was -0.385% in assay [4] (setting [7]) and -15.3% in assay [4] (setting [8]).
In the case of `NCCc1cc(O)c(O)cc1O`, the Potency result in assay [1] and in assay [3] was “inactive” in each case. The activity, negative = cell killing in assay [4] (setting [7]) is -19%; in assay [4] (setting [8]), -22%.
